Screening results as filed in PubChem.
YopH PTP inh: inhibitors of Yersinia enterocolitica YopH tyrosine phosphatase | fluorescence Ex485/Em525 | inhibition, % (test concentration not listed) | 140,000 compounds, 0.16% hits; in the data active = inhibition above about 50%
RmlC RmlD mix: RmlC/RmlD inhibition, mixture screen | inhibition, % at 5.5 µM | 110,000 compounds, 0.39% hits | RmlC/RmlD coupled enzyme inhibition, 384-well mixture HTS | AID 1532; in the data active = inhibition above about 30%, passing the limit was not always enough
Numbers stand for hits; - = inactive; ? = inconclusive; . = no result given. Most compounds without a hit are left out; they make up all but 0.41% or so of the library.

SMILES | YopH PTP inh | RmlC RmlD mix
O=C(O)c1ccccc1NCN1C(=O)C2CC=C(Cl)CC2C1=O (centres undefined) | - | 37
COc1ccc(-n2nc3ccccc3n2)cc1 | 50 | -
CCN(CC)c1ccc(C(=O)OCC(=O)Nc2sccc2C#N)cc1 | - | .
CCCCC(=O)/C=C/n1c(=S)oc2ccccc21 | - | .
N#Cc1nc(-c2cccs2)oc1NCc1ccccc1 | - | -
CCCCNC(=S)N/N=C/c1ccccc1F | - | .
Cc1coc2c(C)c3oc(=O)c4c(c3cc12)CCCC4 | . | -
N#Cc1c(N)n(CCNC(=O)c2ccccc2)c2nc3ccccc3nc12 | - | .
O=C(O)C1=CCNCC1 | . | -
Cc1ccc2nc(-c3cccc(NC(=O)c4ccc5c(c4)OCCO5)c3)oc2c1 | - | -
CC(C)n1c2ccccc2c2nnc(SCC(=O)OCN3C(=O)c4ccccc4C3=O)nc21 | - | 117.4
COC(=O)C1C(C(C)C)N(c2ccccc2)OC1(C)O (centres undefined) | 59.2 | -
CCCCOC(=O)C1=C(C)NC2(O)c3ccccc3C(=O)C12O (centres undefined) | 67 | -
Nc1ncnc2c1nc(Sc1ccc(Cl)cc1)n2[C@@H]1O[C@@H]2COP(=O)(O)O[C@H]2[C@H]1O | . | -
Cc1ccc(SCCC(=O)Nc2ccc(Br)c(C)c2)cc1 | - | .
Clc1ccc2nc3ccccn3c2c1 | - | 38.8
Cc1cc(C)nc(SCC(=O)OCN2C(=O)c3ccccc3C2=O)n1 | - | -
CCOC(=O)c1ccc(-c2ccc(C3Nc4ccccc4C(=O)N3O)o2)cc1 (centres undefined) | - | .
Cn1c2ccccc2c(=O)n2c(=O)c3ccccc3cc12 | 101.2 | -
COc1ccc2oc(=O)cc(C)c2c1 | - | .
CO/N=C(/CNC(=O)c1ccc(Cl)cc1Cl)c1ccc(Cl)cc1 | - | .
Cc1ccc(S(=O)(=O)/N=C2/C=C(C3C(=O)CC(C)(C)CC3=O)C(=O)c3ccccc32)cc1 | - | -
C=CCOC(=O)C1=C[C@@H](c2coc3ccccc3c2=O)C[C@@H](OCCCCO)O1 | . | -
COc1ccc2c(c1)CCc1cc(C(=O)N3CCN(c4ccc(N5CCOCC5)nn4)CC3)sc1-2 | 76.3 | .
O=C(CCCO)CCCCCCCCC[C@H]1N[C@H](CO)[C@@H](O)[C@@H]1O | - | -
SMILES | YopH PTP inh | RmlC RmlD mix
CCOC(=O)c1ccc(NS(=O)(=O)c2cc(-c3nnnn3C(C)C)ccc2OC)cc1 | 62 | -
O=C(O)c1cc(C(F)(F)F)nc2c(C(F)(F)F)cccc12 | . | -
COc1ccc2nc3ccccc3nc2c1 | . | -
CCc1ccc(S(=O)(=O)/N=C2/C=C(Sc3ncn[nH]3)C(=O)c3ccccc32)cc1 | 92.7 | .
Nc1ccc2c(c1)C(=O)C(=O)c1ccccc1-2 | 100.9 | -
COC(=O)c1ccc2c(c1)C(C)(C)C(/C=C/c1ccc(O)cc1)=[N+]2C | - | -
CCOC(=O)N1CCC(NC(=O)c2ccc3c(c2)N(C)CCS3)CC1 | - | 61.4
Cc1ccc([N+](=O)[O-])cc1N=C(c1cccc(Br)c1)N1CCOCC1 | - | -
Cc1ccc(-n2c(O)c(C=NCc3ccccn3)c3ccccc3c2=O)cc1C | - | .
CCCCc1cc(=O)oc2c(CN3CCCC3)c(O)ccc12 | - | ?
O=c1[nH]c(Nc2ccccc2)cc2ccccc12 | 101 | -
Cc1ccc2c(C)[nH]c(=O)cc2c1 | 90 | -
COc1cc2c(C#N)c(N3CCCC3)nc(N)c2c(N)n1 | . | -
CC(=O)c1ccc(NC2=C(N3CCOCC3)C(=O)c3ccccc3C2=O)cc1 | 99 | -
C[C@@]12CCC=C[C@H]1[C@H](c1ccc(F)c(/C=C/c3ccccc3)c1)N(Cc1ccccc1)C2=O | . | -
O=c1oc2c(CN3CCOCC3)c(O)c(Cl)cc2c2c1CCC2 | - | 56
Cc1[nH]n(-c2ccccc2)c(=O)c1/C=N/c1ccccn1 | - | -
CCCCc1c(C)c(C#N)c2[nH]c3ccccc3n2c1=O | - | -
Cc1ccc(CNC(=O)C2CC(c3ccccc3F)=NO2)cc1 (centres undefined) | . | -
COc1ccc(C2C=C(c3ccccc3)Nc3nc(NC(C)=O)nn32)cc1 (centres undefined) | - | 40
CCOC(=O)N1CCC(N2C(=O)c3ccccc3C2Nc2ccc3c(C)cc(=O)oc3c2)CC1 (centres undefined) | - | 88.8
C=CC[C@]12C[C@@H](OC)C(=O)C=C1O[C@@H](c1ccc(OC)c(OC)c1)[C@H]2C | . | -
Cn1c(-c2ccccc2)cc(=O)c2ccccc21 | - | -
O=C(c1ccccc1)c1coc2ccc(O)c(Cl)c12 | - | -
